Bioassay records deposited in PubChem BioAssay by National Center for Advancing Translational Sciences (NCATS).
Rows were chosen to be rich in hits. Some 3.7% of all compounds tested hit in one or more screens of this group.
HTT ATP protect = protects HTT-Q103 PC12 cells, measured by ATP. PC12 HTT-Q103 induced, cytoprotection, ATP luminescence, 40 h. Potency, µM (titrated, usually from 56.4 µM), inactives show cytoprotection (ATP increase), most hits filed as activators. actives 0.14% (n = 230,000). AID 1471; note: % of control where 0% means no effect; nearly all actives have a fitted effect of over 45% in size
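ATP quantification (ATPlite) reports survival of PC12 cells in which tebufenozide, 100 nM final, switches on Htt exon 1 with 103 glutamines linked to GFP; compounds are titrated.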
Tau fibril FP = tau fibrillization inhibition (FP); P10636; K18 P301L tau heparin fibrillization, Alexa594 FP, 6 h; AID 1468; actives 0.39% (n = 280,000); Potency, µM (titrated, usually from 57.7 µM), for inactives: top-dose activity, negative = inhibition, usual class: inhibitors; note: % is set by controls: 0 for no effect and ±100 for the full control effect; nearly all actives have a fitted effect of over 55% in size
Target sequence (P10636 561-689 P618L limits assumed): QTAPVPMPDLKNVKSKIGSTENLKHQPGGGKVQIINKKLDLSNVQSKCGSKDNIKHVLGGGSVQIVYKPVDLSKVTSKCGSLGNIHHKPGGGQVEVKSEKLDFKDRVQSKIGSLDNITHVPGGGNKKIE
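Read-out: fluorescence polarization of Alexa 594-labeled tau (0.24 uM), 555 nm excitation, 632 nm emission. Mixtures held 15 uM unlabeled K18 P301L, compound and 20 uM heparin, pH 7 acetate buffer, incubated 6 hr at 37 C.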
Tau fibril ThT = tau fibrillization inhibition (ThT binding); AID 1460; recombinant tau K18 P301L, heparin-induced fibrillization, ThT fluorescence; actives 2.1% (n = 270,000); P10636; Potency, µM (top dose mostly 57.4 µM), for inactives: at the highest dose activity, negative = inhibition, most hits filed as inhibitors; note: % is set by controls: 0 for no effect and ±100 for the full control effect; nearly all actives have a fitted effect of over 55% in size
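Tau K18 P301L fragment (15 uM unlabeled plus 0.24 uM Alexa 594-labeled) in 100 mM sodium acetate pH 7 with compound, fibrillization induced by 20 uM heparin for 6 hr at 37 C. Thioflavin T (30 uM) added, fluorescence read after 1 hr (ex 450, em 510 nm).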
Tau fluor cs = counter-screen for tau fibril formation inhibitors; tau K18 P301L Alexa594 fluorescence, heparin fibrillization; Potency, µM (top dose mostly 57.7 µM), inactives show top-dose activity change, negative = decrease; actives 0.93% (n = 280,000); note: % is set by controls: 0 for no effect and ±100 for the full control effect; nearly all actives have a fitted effect of over 55% in size
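Human tau K18 P301L (15 uM unlabeled, 0.24 uM Alexa 594-labeled) in 100 mM sodium acetate pH 7 with 20 uM heparin, 6 hr at 37 C. ThT 30 uM added, 1 hr ambient; Alexa 594 FP and total fluorescence read at 555/632 nm.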
HTT aggregate = inhibitors of mutant huntingtin aggregate formation in PC12 cells. Potency, µM (top dose mostly 46.1 µM), for inactives: top-dose activity change, negative = inhibition, most hits filed as inhibitors. actives 1.1% (n = 220,000). PC12 HttQ103-GFP aggregates, Acumen cytometry, 40 h; note: % is set by controls: 0 for no effect and ±100 for the full control effect; nearly all actives have a fitted effect of over 60% in size
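Quantitative HTS on tebufenozide-induced (100 nM) PC12 cells stably expressing polyQ103 Huntingtin exon 1–GFP. Reduction of bright GFP aggregates, detected by laser scanning cytometry after lysis, identified actives across the titration.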
Active calls of the source: *; ? = inconclusive; · = not tested or not shown; [ ] = another dose, or the depositor's remark. Calls come from the whole dose curve; as a rule, active = well fitted curve in the direction sought with a large enough effect; inconclusive = small, poorly fitted or top-dose-only effect, or another doubt; inactive = no such curve, though single readings can be large; an effect the other way counts as inactive or inconclusive. Potency is the fitted concentration of half-maximal effect.

SMILES	HTT ATP protect	Tau fibril FP	Tau fibril ThT	Tau fluor cs	HTT aggregate
CCCCCCOc1ccc(C(=O)n2cnc(N)n2)cc1	12.6µM*	-4.6%	?	-18.6%	·
COc1cc2c(cc1O)C[C@H]1c3c(cc(OC)c(O)c3-2)CCN1C	-27.2%[1.9 µM]	?	14.1µM*	?	·
NNc1c(C(N)=O)c2c(N)ncnc2n1[C@@H]1O[C@H](CO)[C@@H](O)[C@@H]1O	-94.9%[10 µM]	·	·	·	·
CC(C)C(=O)CP(=O)(O)O	2.4%[10 µM]	·	·	·	·
O=C(COc1ccc2ccccc2c1)N1CCN(Cc2c[nH]c3ccccc23)CC1	-59.2%[10 µM]	4.6%	-12.8%	-26.9%	10µM*
Cc1cc(OC(=O)c2cccs2)c2c3c(c(=O)oc2c1)CCCC3	28.8%[10 µM]	-2.3%	?	-24.3%	25.1µM*
CC(=O)Oc1c2c(c(CC=C(C)C)c3c1C(=O)C1=CC4CC5C(C)(C)OC(C/C=C(\C)C(=O)O)(C4=O)[C@]15O3)OC(C)(CCC=C(C)C)C=C2 (stereo partly specified)	·	10µM*	7.08µM*	?	·
O=C(Oc1ccc(S(=O)(=O)F)cc1F)c1ccccc1Cl	-9.3%[10 µM]	·	·	·	·
Nn1cnnc1	-36.7%	·	·	·	·
CCN1C(=O)/C(=C/c2ccc3c(c2)CCN3CCCCl)C(=O)NC1=S	1.3%[10 µM]	?	17.8µM*	-11.1%	-23.3%
Clc1ccc(N2C[C@H]3CC[C@@H](C2)N3)nn1	20.1%[1.9 µM]	·	·	·	·
COc1ccc2o/c(=N\O)c(C(=O)Nc3ccc(C)cc3)cc2c1	18.0%[10 µM]	-12.3%	15.8µM*	-23.8%	-1.7%[9.22 µM]
Cc1ccc(N2C(=O)NC(=O)/C(=C\C=C\c3ccco3)C2=O)cc1	-29.5%[10 µM]	12.6µM*	·	?	8.7%[9.22 µM]
O[N+]1=CC=CCC1=S.On1ccccc1=S.[Zn]	-343.0%	?	?	-23.4%	·
CCCOc1ccc(N2C(=O)CC(N3CC=C(c4ccccc4)CC3)C2=O)cc1 (stereo unspecified)	-20.5%	?	31.6µM*	-20.1%	-0.8%
NC(N)=NCCN=C(N)N	-11.9%[10 µM]	·	·	·	·
O=C1NC(=O)N(Cc2ccco2)C(=O)/C1=C/C=C/c1ccco1	-27.8%[10 µM]	?	8.91µM*	-21.7%	1.6%[9.22 µM]
O=C1NC(=O)N(c2ccccc2)C(=O)/C1=C/C=C/c1ccco1	-11.1%[10 µM]	·	·	·	8.7%[9.22 µM]
COC(=O)/C(C)=C\CC12OC(C)(C)C3CC(C=C4C(=O)c5c(OC)c6c(c(CC=C(C)C)c5OC431)OC(C)(CCC=C(C)C)C=C6)C2=O (stereo unspecified)	·	?	28.2µM*	-21.6%	·
CCN1C[C@@]2(C)CC[C@H](O)[C@@]34[C@@H]5C[C@H]6[C@H](O)[C@@H]5[C@](O)(C[C@@H]6OC)[C@H](C[C@@H]23)[C@H]14	7.9%	·	·	·	·
COc1ccc2c3c1O[C@@H]1C(=O)CC[C@@]4(O)[C@@H](C2)N(CC2CC2)CC[C@]314	13.1%[1.9 µM]	·	·	·	·
COc1cc2c(cc1OC)-c1c(OC)c(OC)c(C=O)c3c1[C@H](C2)N(C)CC3	?	?	22.4µM*	?	·
[Cl-].[Cl-].[Hg+2]	-74.7%	·	·	·	3.98µM*
O=C(O)C[C@H]1OCC=C2CN3CC[C@]45c6ccccc6N[C@@H]4[C@H]1[C@H]2C[C@H]35	19.4%[10 µM]	·	·	·	·
CN(C)c1ccc(/C=C/C=C2/C(=O)NC(=O)N(c3ccccc3)C2=O)cc1	-26.9%[10 µM]	?	3.98µM*	?	3.8%[9.22 µM]
SMILES	HTT ATP protect	Tau fibril FP	Tau fibril ThT	Tau fluor cs	HTT aggregate
N[C@H](Cn1oc(=O)[nH]c1=O)C(=O)O	-9.4%[1.9 µM]	·	·	·	·
N#CC1=C(N)Oc2n[nH]c(-c3cccs3)c2C1c1ccco1 (stereo unspecified)	-31.1%[10 µM]	?	15.8µM*	?	26.1%
CN(C)c1ccc(/C=C/[N+](=O)[O-])cc1	30.9%[10 µM]	-1.1%	10µM*	?	14.0%
CCOC(=O)c1c(/N=C/c2c(O)n(-c3ccccc3F)c(=S)[nH]c2=O)sc2c1CCCC2	-13.4%	?	22.4µM*	-16.3%	28.8%
NC(Cc1ccc(N(CCCl)CCCl)cc1)C(=O)O (stereo unspecified)	·	?	28.2µM*	?	·
Cc1ccc(N2C(=O)NC(=O)/C(=C\C=C\c3ccco3)C2=O)cc1C	28.5%[0.074 µM]	?	12.6µM*	-13.8%	21.2%
Cc1cc(C=C2C(=O)NC(=S)NC2=O)c(C)n1C1CCCC1	·	-13.0%	15.8µM*	-22.3%	?
CC[C@H]1[C@@H]2C[C@@H]3[C@@H]4N(C)c5ccccc5[C@@]45C[C@@H]([C@H]2[C@@H]5O)N3[C@@H]1O	-7.0%	·	·	·	·
N#CC1=C(N)Oc2c(c(=O)sc3ccccc23)C1c1ccncc1 (stereo unspecified)	-34.6%	6.4%	?	-16.9%	-15.8%
CCOc1ccc2nc(NC(=O)c3cccn(Cc4ccc(C)cc4)c3=O)sc2c1	·	-5.6%	-1.0%	-2.0%	·
O=C(O)[C@H]1[O][Sb][O][C@@H](C(=O)O)C1O (stereo partly specified)	-1.1%[10 µM]	·	·	·	·
CC(C)OCCCNC(=O)c1c(N)n(Cc2cccs2)c2nc3ccccc3nc12	-27.8%	?	?	?	28.2µM*
CC1(C)C[C@H]2C=C(C=O)[C@]3(C=O)C[C@]3(C)[C@H]2C1	·	?	14.1µM*	-26.0%	8.91µM*
Cc1cccc(N2C(=O)NC(=O)/C(=C\C=C\c3ccco3)C2=O)c1	-29.1%[10 µM]	?	10µM*	-4.9%	25.6%[9.22 µM]
Cc1ccc(C=C2C(Cl)=C(Cl)C(Cl)=C2Cl)cc1	35.0%[10 µM]	?	15.8µM*	?	6.9%[9.22 µM]
O=C1NC(=O)N(Cc2ccccc2)C(=O)/C1=C/N1CCCc2ccccc21	23.8%[10 µM]	?	10µM*	-23.9%	-2.9%
O=C(c1ccccc1)[C@H]1[C@H](c2ccccc2[N+](=O)[O-])N1C1CCCCC1 (stereo partly specified)	-1.5%[10 µM]	·	·	·	·
C[C@H](CC(C#N)(c1ccccc1)c1ccccc1)N1CCCCC1	2.5%[10 µM]	·	·	·	·
CN(C)c1ccc(C(=O)c2ccc(N(C)C)cc2)cc1	-99.5%	6.4%	?	-18.8%	10.3%[9.22 µM]
COc1cc(CN2CCN(c3cc(C)ccc3C)CC2)ccc1O	-161.3%[0.074 µM]	0.2%	-1.1%	0.0%	10µM*
COc1cc2cc(c1Cl)N(C)C(=O)C[C@H](OC(=O)C(C)C)[C@]1(C)O[C@@H]1[C@@H](C)[C@H]1C[C@](O)(NC(=O)O1)[C@@H](OC)/C=C\C=C(\C)C2	-90.3%[10 µM]	·	·	·	·
CCCCCC[C@H]1C(=O)O[C@@H](C)[C@H](NC(=O)c2cccc(NC=O)c2O)C(=O)O[C@@H](C)[C@@H]1OC(=O)CC(C)C	-4.4%	·	·	·	·
Cn1cccc1/C=C1\C(=O)NC(=O)N(Cc2ccco2)C1=O	24.4%	0.9%	?	-23.7%	-6.4%
